# Over roughly 3,200 compounds, “TSA(without NAD+) / Primary screening (TSA) / delta Tm (K)” has its median near -0.07; the highest 2% begin near 0.37. The list comes from a sample in which the highest values are over-represented; it also holds similar structures and randomly drawn compounds.
# Target: NAD-dependent deacetylase Sirtuin 1 (human, UniProt Q96EB6)
# Experiment: primary screen, delta tm
# Design: single well (n = 1)
# Details: 10 µM
# Description: A total of 3,192 compounds extracted from the proposed lists were first screened by thermal shift assay (TSA), which determined a melting temperature shift (ΔTm) of Sirtuin 1 upon the addition of a test compound at a concentration of 10 µM (n = 1) with primary hit criteria of ΔTm > 0.45 K or ΔTm < −1.5 K. Primary hits (48 compounds) were retested in the same assay at three concentrations (5, 10, 20 µM, n = 4) for hit confirmation and for dose-dependency check. Secondary hits (41 compounds) were checked their selectivity for Sirtuin 1 based on counterscreening on unrelated protein targets (bovine carbonic anhydrase (CA) and recombinant SH2 domain of hABL1 kinase (ABL1)) at three different concentrations (5, 10, 20 µM, n = 4), which yielded 38 hit compounds, hereafter referred to as TSA hits. The TSA screening above was conducted in the absence of NAD+.
# Chain of NAD-dependent deacetylase Sirtuin 1 (Q96EB6 2-747 limits assumed): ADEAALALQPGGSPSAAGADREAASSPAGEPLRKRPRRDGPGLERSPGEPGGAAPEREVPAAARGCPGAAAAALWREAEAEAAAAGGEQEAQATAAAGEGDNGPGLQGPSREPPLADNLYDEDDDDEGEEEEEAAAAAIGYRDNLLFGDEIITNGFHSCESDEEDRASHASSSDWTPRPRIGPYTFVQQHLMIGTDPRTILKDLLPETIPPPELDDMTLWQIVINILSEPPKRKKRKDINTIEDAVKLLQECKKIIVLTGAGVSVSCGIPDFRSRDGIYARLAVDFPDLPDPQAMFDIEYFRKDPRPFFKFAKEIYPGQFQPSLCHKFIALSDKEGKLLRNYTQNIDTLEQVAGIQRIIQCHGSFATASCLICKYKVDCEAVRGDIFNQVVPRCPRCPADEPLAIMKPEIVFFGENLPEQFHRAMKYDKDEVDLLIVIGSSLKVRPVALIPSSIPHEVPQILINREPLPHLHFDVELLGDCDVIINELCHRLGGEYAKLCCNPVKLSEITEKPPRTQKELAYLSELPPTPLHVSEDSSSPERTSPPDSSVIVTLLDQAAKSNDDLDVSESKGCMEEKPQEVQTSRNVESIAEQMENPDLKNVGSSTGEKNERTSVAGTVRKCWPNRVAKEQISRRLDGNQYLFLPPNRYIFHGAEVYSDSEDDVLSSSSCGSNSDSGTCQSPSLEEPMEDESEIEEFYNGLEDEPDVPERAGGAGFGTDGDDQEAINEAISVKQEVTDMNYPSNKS
row,SMILES,TSA(without NAD+) / Primary screening (TSA) / delta Tm (K)
1,NCCOCC(=O)O,-0.23
2,COc1ccc(N(C)S(=O)(=O)c2cccc(C(=O)Nc3ccc(Br)c(C(F)(F)F)c3)c2)cc1,0.62
3,CCOc1ccc(CCNC(=O)COC(=O)CNC(=O)C23CC4CC(CC(C4)C2)C3)cc1OCC,0.03
4,NC(=O)c1ccc(CN2CCSCC2)cc1,0.06
5,Cc1nc(-c2ccc(CCNC(=O)c3ccc(NC(N)=O)cc3)s2)cs1,0.23
6,COc1ccc(N(C)S(=O)(=O)c2cccc(C(=O)Nc3ccc4c(C)cc(=O)oc4c3)c2)cc1,-0.13
7,CSc1cccc(NC(=O)c2cccc(S(=O)(=O)N(C)c3ccc(C)cc3)c2)c1,0.35
8,Cc1ccc2c(CC(=O)Nc3ccccc3Cc3ccccc3)coc2c1,0.07
9,Cc1cc(S(=O)(=O)NCc2ccc(C(N)=O)cc2)sc1Cl,-0.11
10,Cc1cc(C)c(NC(=O)CN(C)C(=O)CNC(=O)C(C)(C)C)c(C)c1,0.02
11,CCC(NC(=O)c1ccc(C(N)=O)cc1)C(c1ccc(C)cc1)n1cncn1 (stereo not shown),-0.21
12,O=C1/C(=C/c2ccc(Br)cc2F)Cc2c(O)cccc21,-0.03
13,Cc1ccc(-c2cc(C(=O)OC(C)C(=O)Nc3cccc([N+](=O)[O-])c3)[nH]n2)cc1 (stereo not shown),0.12
14,COc1ccc(N(C)S(=O)(=O)c2cccc(C(=O)Nc3ccc(Cl)cc3)c2)cc1,0.36
15,CCc1c(C)c(C#N)c2nc3ccccc3n2c1Cl,-0.08
16,Cc1ncc(CN2CCC(Nc3ccc4nnnn4n3)C(C)C2)s1 (stereo not shown),0.12
17,Cc1nc2cc(C(=O)Nc3ccc(NC(=O)N4CCCCCC4)cc3)ccc2n1C,-0.04
18,Cn1cc(C(=O)Nc2cccc(C3(C)NC(=O)NC3=O)c2)c2ccccc21 (stereo not shown),-0.14
19,COc1ccc(NC(=O)c2ccccc2NC(=O)COC(=O)C23CC4CC(CC(O)(C4)C2)C3)cc1,0.19
20,CCCCOc1cc(C2NC(N)=Nc3nc4ccccc4n32)ccc1OC (stereo not shown),-0.17
21,COc1ccc(NC(=O)CC23CC4CC(C2)CC(CC(=O)Nc2ccc(OC)cc2)(C4)C3)cc1,0.15
22,Cc1ccccc1N1C(=O)c2ccc(C(=O)OCC(N)=O)cc2C1=O,-0.08

row,SMILES,TSA(without NAD+) / Primary screening (TSA) / delta Tm (K)
1,CCC(N)COC (stereo not shown),-0.18
2,Cc1noc(CN2CCN(c3ncnc4c3oc3ccccc34)CC2)n1,-0.33
3,c1nc(N2CCNCC2)c2sccc2n1,-0.08
4,NC(=O)NCc1ccc(C(=O)Nc2nc(-c3c[nH]c(C(N)=O)c3)cs2)cc1,-0.03
5,Cc1cccc(Nc2nnc(SCC(=O)Nc3ccc(C(N)=O)cc3)s2)c1,-0.04
6,CC(NC(=O)COC(=O)CNC(=O)c1ccc(-c2ccccc2)cc1)C12CC3CC(CC(C3)C1)C2 (stereo not shown),0.06
7,CN(c1ccccc1)S(=O)(=O)c1cccc(C(=O)Nc2sccc2C(N)=O)c1,0.38
8,CC(C)(C)c1ccc(OCC(=O)NNC(=O)c2cccnc2O)cc1,0.17
9,COc1cc(C=C(C(=O)NCC2CCCO2)C(=O)NCC2CCCO2)ccc1OCC(=O)Nc1ccc(C)cc1 (stereo not shown),-0.08
10,COc1cc(C(C)=O)ccc1COc1ccc(C(=O)OC(C)C(=O)NC23CC4CC(CC(C4)C2)C3)cc1OC (stereo not shown),0.05
11,CC(=O)N1N=C(c2ccc(O)cc2)CC1c1ccccc1 (stereo not shown),0.07
12,O=C(NC(=S)Nc1ccc(-c2nc3ccccc3[nH]2)cc1)C12CC3CC(CC(C3)C1)C2,0.58
13,COc1ccc(Br)cc1/C=C1/Cc2ccccc2C1=O,-0.08
14,COCCNc1nnc(SCc2cc(=O)oc3c(C)c(O)ccc23)s1,-0.74
15,O=C(O)C1CC(=O)N(c2cccc(-c3nc(C4CC4)no3)c2)C1 (stereo not shown),0.03
16,CC(C)(CNc1ncnc2ccsc12)C(N)=O,-0.02
17,CS(=O)(=O)c1cccc(C(=O)N(Cc2ccccc2)c2ccccc2)c1,-0.13
18,Cn1ncc2c(=O)n(CC(=O)N3CCCc4c(C(N)=O)cccc43)cnc21,-0.18
19,O=C(Cn1[nH]c(=O)c2ccccc2c1=O)NC1CCCc2ccccc21 (stereo not shown),0.19
20,NC(=O)C1CCN(c2nc(CSc3ccccc3)nc3sc4c(c23)CCCC4)CC1,1.78
21,O=C(Cn1[nH]c(=O)c2ccccc2c1=O)Nc1ccc(N2CCN(Cc3ccccc3)CC2)cc1,0.02
22,Cc1ccc(N(C)S(=O)(=O)c2cccc(C(=O)NNC(=O)c3ccncc3)c2)cc1,-0.08

row,SMILES,TSA(without NAD+) / Primary screening (TSA) / delta Tm (K)
1,COc1ccc(N(C)S(=O)(=O)c2cccc(C(=O)Nc3ncc(C(N)=O)s3)c2)cc1,0.06
2,CCOc1ccc(C2C(C(=O)c3ccco3)=C(O)C(=O)N2CCCN2CCOCC2)cc1 (stereo not shown),-0.13
3,NC(=O)c1c(NC(=O)C2CCN(c3ncc(C(F)(F)F)cc3Cl)CC2)sc2c1CCC2,0.39
4,Cc1ccc(N(C)S(=O)(=O)c2cccc(C(=O)Nc3ccc(Br)c(C)c3)c2)cc1,0.48
5,CN(c1ccccc1)S(=O)(=O)c1cccc(C(=O)NCCc2c[nH]c3ccccc23)c1,0.16
6,CC(C)Oc1ccc(C(=O)C2=C(O)C(=O)N(CCCN3CCOCC3)C2c2cccs2)cc1 (stereo not shown),-0.23
7,Cc1nc2cc(NC(=O)C3Cc4ccccc4O3)ccc2o1 (stereo not shown),0.03
8,COc1cccc(NC(=O)c2cccc(S(=O)(=O)N(C)c3ccc(C)cc3)c2)c1,-0.02
9,O=C(OCc1cccc2ccccc12)C1CCCCN1c1ncccn1 (stereo not shown),-0.13
10,Cc1cc(F)ccc1N1CCCC(Nc2ccc3nnnn3n2)C1 (stereo not shown),0.63
11,O=C(Nc1cccc(S(=O)(=O)N2CCOCC2)c1)c1cn(-c2ccccc2)nc1-c1ccccc1,-0.02
12,NC(=S)c1ccc(C(=O)NCc2ccnc(OCC(F)(F)F)c2)cc1,-0.18
13,CN1CCCN(c2ccc(NC(=O)NCCCNC(=O)c3cccc(O)c3)cc2F)CC1,0.02
14,CC(=O)c1ccc(NC(=O)C(C)OC(=O)c2cccc(S(=O)(=O)NC(C)C34CC5CC(CC(C5)C3)C4)c2)cc1 (stereo not shown),0.35
15,O=C1/C(=C/c2cccc(Br)c2)Oc2cc(O)ccc21,0.19
16,COc1ccc(Br)cc1/C=C1/COc2ccccc2C1=O,-0.03
17,NC(=O)c1cccc(NC(=O)c2cc3c(s2)-c2ccccc2CC3)c1,1.03
18,Cc1nc(N2CCC(C(N)=O)CC2)c2c3c(sc2n1)CCCC3,0.56
19,O=C(NO)c1cccc(C(F)(F)F)c1,-0.13
20,O=C1/C(=C/c2cccc(O)c2)Oc2cc(O)ccc21,-0.21
21,CCOc1ccc(Oc2ccc(NC(=O)CNC(=O)CC34CC5CC(CC(C5)C3)C4)cc2)cc1,0.38
22,Cc1nc(COc2ccc(C(=O)Nc3ccc(S(=O)(=O)Nc4cccc(F)c4)cc3)cc2)cs1,0.09

row,SMILES,TSA(without NAD+) / Primary screening (TSA) / delta Tm (K)
1,NC(=O)c1ccc(CNC2CCCCCC2)o1,-0.05
2,NC(=O)Cn1cnc2c(cnn2-c2ccccc2)c1=O,-0.08
3,NC(=O)c1cc(NC(=O)CN2CC=C(c3ccc(O)cc3)CC2)cc(C(N)=O)c1,0.15
4,NC(=O)C1CCN(c2ncnc3sc4c(c23)CCC4)CC1,-0.21
5,O=C1/C(=C/c2cnn(-c3ccccc3)c2)Oc2cc(O)ccc21,1.25
6,COc1ccc(-c2nn(-c3ccccc3)cc2CN(CCCCCCN(Cc2cn(-c3ccccc3)nc2-c2ccc(OC)cc2)C(=O)CCC(=O)O)C(=O)CCC(=O)O)cc1,0.37
7,CCCn1c(NC(=O)c2ccc3c(c2)CCC(=O)N3)nc2ccccc21,0.12
8,Cc1nc(-c2ccccn2)[nH]c(=O)c1CC(=O)NCc1cccc(Oc2ccccc2)c1,0.09
9,O=C(Nc1cccc(S(=O)(=O)N2CCOCC2)c1)C(c1ccccc1)c1ccccc1,0.09
10,COc1ccc(N2C(=O)/C(=C/NNC(=O)C34CC5CC(CC(C5)C3)C4)c3ccccc3C2=O)cc1,0.43
11,COc1ccc(N(C)S(=O)(=O)c2cccc(C(=O)Nc3ccc(Br)cc3F)c2)cc1,0.07
12,CC(CN1CCOCC1)NC(=O)C(Cc1ccccc1)n1cnnn1 (stereo not shown),-0.23
13,O=C(CCc1ccc2c(c1)OCO2)N1CCc2[nH]c3ccccc3c2C1,-0.15
14,Cc1ccc(C(=O)Nc2ccc(NC(=O)NCC3CCCO3)cc2)cn1 (stereo not shown),0.52
15,CCCCc1ccc(NC(=O)c2cccc(S(=O)(=O)N(C)c3cccc(Cl)c3)c2)cc1,0.58
16,NC(=O)c1ccc(C(=O)OCC(=O)Nc2ccccc2-c2ccccc2)cc1,-0.18
17,Cc1ccc(-c2nn(-c3ccccc3)cc2C(=O)NCc2nnc3ccccn23)cc1,-0.03
18,CCc1c(C)c(C#N)c2nc3ccccc3n2c1S,0.39
19,O=S1(=O)CCC(N2CCN(c3ncnc4c3oc3ccccc34)CC2)C1 (stereo not shown),-0.11

# Source: publication PMC6925144, “A prospective compound screening contest identified broader inhibitors for Sirtuin 1” (Scientific Reports, 2019)
